The text below walks through data of the supplement of paper PMC6555819.

One experiment has as its system LXRb:RXRa (NR concentration 270 nM, RXRa partner concentration 90 nM). The experiment in a line: PBM binding z-score (relative to random genomic background probes); higher = stronger binding; sequences stand for … in GC…GCGATTGACAGCGTAGAATGAAGG
Put shortly:
(§1)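 Binding buffer was PBS pH 7.4 with 2% milk, 0.02% Triton X-100, 1 mM DTT, 0.2 mg/mL BSA and 0.4 mg/ml salmon testes DNA. In it, ligand-free nuclear receptor dimers were incubated 1 h on custom Agilent 4×180K protein-binding microarrays carrying double-stranded probes. Antibodies against each partner (one per run) detected binding, and z-scores were calculated against random background probes after regression normalization of scanned fluorescence.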
With CGAACTAGGTAACCAGGACAGTGAAGAGGTTGGA, the PBM binding z-score is -0.525.

In turn, CGAACTAGGTCAAAGGACAGTTAAAGGCGACGTA returned a PBM binding z-score of 1.95.

With CGAACTAGGTCAAAGGACAGTGCAAGGCGACGTA, the PBM binding z-score was 1.63.

CGAACTAGGTTACCAGGACAGTGAAGAGGTTGGA came in with a PBM binding z-score of -0.238.

Regarding CGAACTAGGTCACCAGGAGAGTGAAGAGGTTGGA, the PBM binding z-score turned out to be 1.33.

For ATATGTAGGTTAGGGTCATCCAGAAAGTAGGGAA, the PBM binding z-score was 4.31.

CGAACTAGGTCACCCGGACAGTGAAGAGGTTGGA yielded a PBM binding z-score of 1.65.

For the sequence ATATGTAGGTTTGGGTCATTCAGAAAGTAGGGAA, the PBM binding z-score worked out at 2.49.

In turn, CGAACTAGGTCAAAGGACAGGGAAAGGCGACGTA showed a PBM binding z-score of 1.77.

With CGAACTAGGTCACAGGACAGTGAAAGGCGACGTA, the PBM binding z-score worked out at 1.78.

On to CGAAATAGGTCACCAGGACAGTGAAGAGGTTGGA, for which the PBM binding z-score turned out to be 3.13.

In turn, CGAACTAGGTCGAAGGACAGTGAAAGGCGACGTA came in with a PBM binding z-score of -0.3.

Turning to CGAACTAGTTCAAAGGACAGTGAAAGGCGACGTA, the PBM binding z-score is -0.231.

ATATGTAGGTTATGGTCATTCAGAAAGTAGGGAA showed a PBM binding z-score of 1.37.

Consider CGAACTAGGTTAAAGGACAGTGAAAGGCGACGTA, for which the PBM binding z-score was determined as 0.129.

CGAACTAGGTCAAAGGACAGAGAAAGGCGACGTA displayed a PBM binding z-score of 1.9.

In turn, CGAACTAGGTCACCAGGACAGTGATGAGGTTGGA showed a PBM binding z-score of 1.49.

The sequence ATATGTAGGTTAGGGTCATGCAGAAAGTAGGGAA returned a PBM binding z-score of 4.29.

Consider CGAACTAGGTCAAAGGACAGTGACAGGCGACGTA, for which the PBM binding z-score was determined as 1.88.

Consider CGTACTAGGTCAAAGGACAGTGAAAGGCGACGTA, for which the PBM binding z-score was determined as 1.89.

ATACGTAGGTTAGGGTCATTCAGAAAGTAGGGAA had a PBM binding z-score of 4.2.

For ATATGTAGGTTAGGGTCATTAAGAAAGTAGGGAA, the PBM binding z-score was 4.44.

The sequence CGAACTAGGTGACCAGGACAGTGAAGAGGTTGGA had a PBM binding z-score of -0.307.

The sequence CGAACTAGGTCATAGGACAGTGAAAGGCGACGTA came in with a PBM binding z-score of 1.66.

Turning to CGAGCTAGGTCAAAGGACAGTGAAAGGCGACGTA, the PBM binding z-score was 1.53.

ATATGTAGGTGAGGGTCATTCAGAAAGTAGGGAA returned a PBM binding z-score of 3.43.

ATAGGTAGGTTAGGGTCATTCAGAAAGTAGGGAA came in with a PBM binding z-score of 4.8.

AGATGTAGGTTAGGGTCATTCAGAAAGTAGGGAA: the PBM binding z-score worked out at 4.56.

AAATGTAGGTTAGGGTCATTCAGAAAGTAGGGAA showed a PBM binding z-score of 4.67.

CGAACTAGGTCAAAGGAAAGTGAAAGGCGACGTA came in with a PBM binding z-score of 1.2.

Sequence CGAACTAGGTCACCAGGACATTGAAGAGGTTGGA displayed a PBM binding z-score of 1.82.

As for CGAACTAGGTCAAAGGACAGTCAAAGGCGACGTA, the PBM binding z-score stood at 1.89.

Take CGAAATAGGTCAAAGGACAGTGAAAGGCGACGTA: the PBM binding z-score is 3.47.

In turn, ATATGAAGGTTAGGGTCATTCAGAAAGTAGGGAA had a PBM binding z-score of 4.52.

The sequence ATATGTGGGTTAGGGTCATTCAGAAAGTAGGGAA returned a PBM binding z-score of 5.31.

Consider CGAACTAGGTCAAAGGACAGTAAAAGGCGACGTA, for which the PBM binding z-score was determined as 2.04.

As to ATATGTAGGTTAGGGGCATTCAGAAAGTAGGGAA, the PBM binding z-score amounted to 3.01.

In turn, CGAACTAGGTCACCAGGCCAGTGAAGAGGTTGGA displayed a PBM binding z-score of 1.44.

As to CGAACTAGGTCACCAAGACAGTGAAGAGGTTGGA, the PBM binding z-score is 1.32.

Another experiment relates to LXRb homodimer (NR concentration 270 nM). Described as above. Put shortly: as §1
Turning to CGAACTAGGTAACCAGGACAGTGAAGAGGTTGGA, the PBM binding z-score was -0.784.

Consider CGAACTAGGTCAAAGGACAGTTAAAGGCGACGTA, for which the PBM binding z-score is -0.158.

For the sequence CGAACTAGGTCAAAGGACAGTGCAAGGCGACGTA, the PBM binding z-score is -0.463.

In the case of CGAACTAGGTTACCAGGACAGTGAAGAGGTTGGA, the PBM binding z-score was -0.499.

With CGAACTAGGTCACCAGGAGAGTGAAGAGGTTGGA, the PBM binding z-score is -0.287.

As to ATATGTAGGTTAGGGTCATCCAGAAAGTAGGGAA, the PBM binding z-score was found to be 1.44.

CGAACTAGGTCACCCGGACAGTGAAGAGGTTGGA: the PBM binding z-score came to 0.00893.

Sequence ATATGTAGGTTTGGGTCATTCAGAAAGTAGGGAA showed a PBM binding z-score of 1.68.

Sequence CGAACTAGGTCAAAGGACAGGGAAAGGCGACGTA registered a PBM binding z-score of -0.371.

Turning to CGAACTAGGTCACAGGACAGTGAAAGGCGACGTA, the PBM binding z-score is -0.469.

For CGAAATAGGTCACCAGGACAGTGAAGAGGTTGGA, the PBM binding z-score came to 0.187.

Regarding CGAACTAGGTCGAAGGACAGTGAAAGGCGACGTA, the PBM binding z-score was -1.11.

CGAACTAGTTCAAAGGACAGTGAAAGGCGACGTA came in with a PBM binding z-score of -0.842.

ATATGTAGGTTATGGTCATTCAGAAAGTAGGGAA had a PBM binding z-score of 0.916.

As to CGAACTAGGTTAAAGGACAGTGAAAGGCGACGTA, the PBM binding z-score was -0.736.

On to CGAACTAGGTCAAAGGACAGAGAAAGGCGACGTA, for which the PBM binding z-score is -0.178.

CGAACTAGGTCACCAGGACAGTGATGAGGTTGGA had a PBM binding z-score of -0.567.

ATATGTAGGTTAGGGTCATGCAGAAAGTAGGGAA yielded a PBM binding z-score of 1.21.

CGAACTAGGTCAAAGGACAGTGACAGGCGACGTA had a PBM binding z-score of -0.493.

Consider CGTACTAGGTCAAAGGACAGTGAAAGGCGACGTA, for which the PBM binding z-score was -0.0877.

In the case of ATACGTAGGTTAGGGTCATTCAGAAAGTAGGGAA, the PBM binding z-score was found to be 1.26.

For the sequence ATATGTAGGTTAGGGTCATTAAGAAAGTAGGGAA, the PBM binding z-score was found to be 1.52.

Take CGAACTAGGTGACCAGGACAGTGAAGAGGTTGGA: the PBM binding z-score is -0.898.

Turning to CGAACTAGGTCATAGGACAGTGAAAGGCGACGTA, the PBM binding z-score is -0.283.

Sequence CGAGCTAGGTCAAAGGACAGTGAAAGGCGACGTA displayed a PBM binding z-score of -0.726.

In the case of ATATGTAGGTGAGGGTCATTCAGAAAGTAGGGAA, the PBM binding z-score amounted to 1.43.

In the case of ATAGGTAGGTTAGGGTCATTCAGAAAGTAGGGAA, the PBM binding z-score came out at 2.83.

AGATGTAGGTTAGGGTCATTCAGAAAGTAGGGAA: the PBM binding z-score came to 2.05.

AAATGTAGGTTAGGGTCATTCAGAAAGTAGGGAA had a PBM binding z-score of 1.5.

In turn, CGAACTAGGTCAAAGGAAAGTGAAAGGCGACGTA registered a PBM binding z-score of -0.265.

CGAACTAGGTCACCAGGACATTGAAGAGGTTGGA returned a PBM binding z-score of -0.284.

Sequence CGAACTAGGTCAAAGGACAGTCAAAGGCGACGTA displayed a PBM binding z-score of -0.231.

The sequence CGAAATAGGTCAAAGGACAGTGAAAGGCGACGTA displayed a PBM binding z-score of 0.71.

Turning to ATATGAAGGTTAGGGTCATTCAGAAAGTAGGGAA, the PBM binding z-score came to 1.7.

ATATGTGGGTTAGGGTCATTCAGAAAGTAGGGAA: the PBM binding z-score was 3.87.

CGAACTAGGTCAAAGGACAGTAAAAGGCGACGTA came in with a PBM binding z-score of -0.428.

Regarding ATATGTAGGTTAGGGGCATTCAGAAAGTAGGGAA, the PBM binding z-score stood at 2.52.

Sequence CGAACTAGGTCACCAGGCCAGTGAAGAGGTTGGA returned a PBM binding z-score of -0.76.

Turning to CGAACTAGGTCACCAAGACAGTGAAGAGGTTGGA, the PBM binding z-score was -0.272.
